This passage reports normalised signal (fraction of DMSO) and z-score results from PubChem BioAssay AID1224903 (Bradner/Qi Labs at DFCI, 2016).

SMILES strings stand for the structures. The campaign covered roughly 66,000 compounds. About 720 (1.1%) were called active. The sample holds actives, similar compounds and a random draw of the others, so the mix is not that of the screen. Rule as the data show it: active = normalised signal below about 0.5; inactive = the rest, inconclusive results apart.

This test deals with Chromobox protein homolog 7 (Homo sapiens) (UniProt O95931). Briefly: CBX7 chromodomain binding inhibitors, primary screen, biochemical, AlphaScreen (AID 1224903). Particulars: AlphaScreen His6-CBX7 / biotin-H3K27me3 peptide binding, stronger effect = lower value; z-score: measured here: z-score of CBX7 signal. (In general: Alpha assays give light when donor and acceptor beads are brought close together.)
Sequence of Chromobox protein homolog 7 (Homo sapiens) (O95931 whole entry, looked up): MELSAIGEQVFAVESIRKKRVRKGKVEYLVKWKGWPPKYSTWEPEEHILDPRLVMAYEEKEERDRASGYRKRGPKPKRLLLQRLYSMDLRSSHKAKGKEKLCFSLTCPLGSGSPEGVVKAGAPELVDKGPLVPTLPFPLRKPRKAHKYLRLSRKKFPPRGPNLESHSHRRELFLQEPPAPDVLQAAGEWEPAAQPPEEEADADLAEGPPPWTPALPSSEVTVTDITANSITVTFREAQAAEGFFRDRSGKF
Consider `COc1ccc2[nH]c(C)c(CCNS(=O)(=O)c3ccc(Cl)c(OC)c3)c2c1`, for which the normalised signal (fraction of DMSO) was 0.845 (inactive) and the z-score was -0.316.

`Cc1ccc(C2CC(c3ccc(C)cc3)n3ncnc3N2)cc1` (stereo not drawn): the normalised signal (fraction of DMSO) is 1.02 (inactive) and the z-score is 0.839.

As for `Cc1ccc(C(C)C)cc1OCC(O)Cn1cnc2ccccc21` (stereo not drawn), the normalised signal (fraction of DMSO) is 0.815 (inactive) and the z-score is -2.55.

Take `O=C(Nc1ccccc1C(F)(F)F)N1CCN(c2ccc3nnc(-c4ccccc4)n3n2)CC1`: the normalised signal (fraction of DMSO) is 0.759 (inactive) and the z-score was -3.38.

As to `COCCN(CCOC)S(=O)(=O)c1ccc(C(=O)Nc2nnc(-c3cccs3)o2)cc1`, the normalised signal (fraction of DMSO) is 0.698 (inactive) and the z-score is -6.83.

Regarding `C=CCN(CC=C)S(=O)(=O)c1ccc(C(=O)Nc2nnc(-c3cccs3)o2)cc1`, the normalised signal (fraction of DMSO) is 0.877 (inactive) and the z-score is -3.03.

On to `O=S1(=O)N=C(N2CCCCC2)c2ccccc21`, for which the normalised signal (fraction of DMSO) was 1.07 (inactive) and the z-score turned out to be 2.

With `Cc1ccc(-c2nnc(SCC(=O)Nc3cc(C)on3)o2)cc1`, the normalised signal (fraction of DMSO) was 1.19 (inactive) and the z-score is 2.87.

With `Cc1cccc(C)c1Nc1c(-c2ccsc2)nc2cnccn12`, the normalised signal (fraction of DMSO) was 0.944 (inactive) and the z-score was -0.669.

For the compound `Fc1cnc(Nc2ccc(Cl)cc2)nc1Nc1ccc(Cl)cc1`, the normalised signal (fraction of DMSO) was 1.05 (inactive) and the z-score was determined as 0.523.

`CCOc1ccc2nc(NC(=O)c3ccc(OC)cc3)sc2c1`: the normalised signal (fraction of DMSO) is 1.05 (inactive) and the z-score is 1.46.

In the case of `CCc1c(-c2ccccc2)nc2ccccc2c1C(=O)NCC1COc2ccccc2O1` (stereo not drawn), the normalised signal (fraction of DMSO) was 0.762 (inactive) and the z-score was -0.941.

On to `O=C1c2ccccc2-c2onc3c(N4CCCC4)ccc1c23`, for which the normalised signal (fraction of DMSO) is 0.367 (active) and the z-score was -9.89.

For the compound `CCOC(=O)c1cnc2c(C)cc(C)cc2c1Nc1cccc(OC)c1`, the normalised signal (fraction of DMSO) is 1.03 (inactive) and the z-score is 0.43.

With `COCCN1Cc2cccc(C(=O)NC3CCCC3)c2C1=O`, the normalised signal (fraction of DMSO) was 1.06 (inactive) and the z-score was found to be 0.062.

Consider `CCOc1ccc2nc(C)cc(Nc3ccc(OC)c(OC)c3)c2c1`, for which the normalised signal (fraction of DMSO) is 0.818 (inactive) and the z-score worked out at -2.64.

As for `Fc1ccc(-c2cc(C(F)(F)F)nc(NCc3ccc(Cl)cc3)n2)cc1`, the normalised signal (fraction of DMSO) is 1.25 (inactive) and the z-score came to 2.79.

As for `CCCCN(CC)S(=O)(=O)c1ccc(C(=O)Nc2nnc(-c3ccc(Cl)s3)o2)cc1`, the normalised signal (fraction of DMSO) was 1.03 (inactive) and the z-score was 0.687.

In the case of `Cc1ccc(CNC(=O)c2c(-c3ccccc3)noc2C)cc1`, the normalised signal (fraction of DMSO) is 1.03 (inactive) and the z-score is 0.952.

`CC1CCN(c2nc3ccc(C(=O)NCCCN4C(C)CCCC4C)cc3s2)CC1` (stereo not drawn): the normalised signal (fraction of DMSO) was 1.41 (inactive) and the z-score was 3.88.

Turning to `COc1cccc(C2=NOC(C(=O)NCCc3ccccc3)C2)c1` (stereo not drawn), the normalised signal (fraction of DMSO) was 1.14 (inactive) and the z-score was determined as 1.85.

With `Cc1ccc(C)c(CN2C(=O)CSc3ccc(C(=O)NCCCN4CCCCCC4)cc32)c1`, the normalised signal (fraction of DMSO) is 0.98 (inactive) and the z-score was -0.433.

In the case of `COc1ccc(Cl)cc1NC(=O)C1c2cc(OC)c(OC)cc2C(=O)N(C)C1c1ccccc1F` (stereo not drawn), the normalised signal (fraction of DMSO) was 1.06 (inactive) and the z-score was 1.16.

Consider `CCN(C(=O)Cc1nc(N)n[nH]1)C1(C(=O)Nc2ccccc2)CCCCC1`, for which the normalised signal (fraction of DMSO) was 0.201 (active) and the z-score was -14.5.

In the case of `CCOC(=O)c1ccc(NC(=O)c2c(NCc3cccs3)sc3c2CCCC3)cc1`, the normalised signal (fraction of DMSO) was 0.674 (inactive) and the z-score was found to be -4.57.

Consider `CC1CCCCN1CCCNC(=O)C1CCC(=O)N1C1CCCC1` (stereo not drawn), for which the normalised signal (fraction of DMSO) was 1.05 (inactive) and the z-score is 1.64.

In the case of `Cc1cc(N2CCCCC2)nc2ccc(NC(=O)c3cnccn3)cc12`, the normalised signal (fraction of DMSO) was 0.882 (inactive) and the z-score is -2.15.

Take `COc1ccc(CCNC(=O)CSc2nnc(CNC(=O)c3cccs3)o2)cc1OC`: the normalised signal (fraction of DMSO) was 0.975 (inactive) and the z-score was -0.715.

Regarding `O=C(O)c1ccc(Nc2nc(-c3ccccc3)c3cc(Br)ccc3n2)cc1`, the normalised signal (fraction of DMSO) was 1.05 (inactive) and the z-score came to 2.04.

On to `CCN(CCNC(=O)Cn1nc(-c2ccc(Cl)cc2)ccc1=O)c1ccccc1`, for which the normalised signal (fraction of DMSO) is 0.859 (inactive) and the z-score is -7.3.

Regarding `COc1ccc(CNC(=O)C2CCN(S(=O)(=O)c3c(C)noc3C)CC2)cc1`, the normalised signal (fraction of DMSO) was 1.02 (inactive) and the z-score was 0.788.

With `COc1ccc(CNc2nc(-c3ccccc3)cc(C(F)(F)F)n2)cc1`, the normalised signal (fraction of DMSO) is 1.28 (inactive) and the z-score is 3.06.

`CCOc1ccc(CNC(=O)C(C)N2C(=O)COc3ccc(C)cc32)cc1` (stereo not drawn): the normalised signal (fraction of DMSO) is 0.421 (active) and the z-score is -10.5.

Take `Cc1cc(NC(=O)CSc2nnc(-c3ccc(Cl)s3)o2)no1`: the normalised signal (fraction of DMSO) is 1.1 (inactive) and the z-score was 1.02.

As for `CCCCNC(=O)c1cc(Nc2ccc(CC)cc2)nc2ccccc12`, the normalised signal (fraction of DMSO) was 0.991 (inactive) and the z-score is -0.251.

In the case of `COC(CNC(=O)c1csc2c1CCCCC2)OC`, the normalised signal (fraction of DMSO) is 0.834 (inactive) and the z-score came to -2.13.

Consider `Cc1cccc(N(C)C(=O)C(NS(=O)(=O)c2ccc3c(c2)CCC(=O)N3)c2ccccc2)c1` (stereo not drawn), for which the normalised signal (fraction of DMSO) is 1.06 (inactive) and the z-score was 0.379.

For the compound `Cc1sc2ncn(CC(=O)NCC(=O)NCCCN3CCOCC3)c(=O)c2c1C`, the normalised signal (fraction of DMSO) was 1.08 (inactive) and the z-score came to 0.741.

On to `CC(=O)Nc1ccc(S(=O)(=O)NCc2ccc(C(=O)NCCc3ccc(C)cc3)cc2)cc1`, for which the normalised signal (fraction of DMSO) was 1.42 (inactive) and the z-score is 1.84.

For `CCCCCC(O)(CCN1CCCCC1)c1ccccc1` (stereo not drawn), the normalised signal (fraction of DMSO) was 1.09 (inactive) and the z-score is 2.44.

On to `COc1ccc2c(c1OC)C(=O)N(c1ncn[nH]1)C2`, for which the normalised signal (fraction of DMSO) is 0.25 (active) and the z-score is -16.

As to `COc1cccc(-n2ccnc2SCC(=O)Nc2ccc(Br)cc2)c1`, the normalised signal (fraction of DMSO) is 0.458 (active) and the z-score was -0.719.

Consider `Cc1ccc2c(c1)C(c1ccc(F)cc1)N(C(=O)c1ccc(C)c(C)c1)CC(=O)N2` (stereo not drawn), for which the normalised signal (fraction of DMSO) was 0.316 (active) and the z-score was -6.53.

For the compound `O=C(c1ccc(Cl)nc1)N1CCNc2ccccc2C1`, the normalised signal (fraction of DMSO) is 0.975 (inactive) and the z-score was -0.305.
